# Measured values from PubChem BioAssay (NCI).
# Compounds without any hit were thinned out: in the full panel of roughly 83,000, 20% have a hit.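 Growth was measured after 48 h exposure to one concentration of compound in 96-well plates. Values under 10 count as active.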 Values without a mark were called inactive. Calls of active or inactive are those of the source.
# Tested on: HCT-116 colon
# Assay: NCI-60 one-dose screen, 48 h (100 = growth as untreated, 0 = no growth, -100 = all killed)
# Conditions: 10 µM unless noted
# Protocol: Growth inhibition of the HCT-116 human tumor cell line is measured as a screen for anti-cancer activity. Cells are grown in 96 well plates and exposed to the test compound for 48 hours. Compounds are tested at a single concentration, which is 10^-5 M for most compounds. The reported endpoint is percent growth (GI% or GIPRCNT), where numbers from 0 - 100% represent growth inhibition, and numbers from -100% - 0 represent cell death. For example, a value of 40 represents 60% growth inhibition. A value of 0 means no net growth occurred over the course of the experiment. A value of -40 indicates 40% of cells at the beginning of the experiment died by the end of the experiment. A value of -100 means all cells are dead at the end of the experiment.
# NCI-60 Human Tumor Cell Lines Screen was performed using the standard one-dose NCI protocol, which is described in more detail at https://dtp.cancer.gov/discovery_development/nci-60/default.htm.
# Compounds with GIPRCNT values below 10 were considered active. Activity score was based on GIPRCNT using the following formula: […]
# Score is 0 for GIPRCNT values of 100 or above, 50 for GIPRCNT values of 0, and 100 for GIPRCNT values of -100.
row,Compound,growth
1,COc1cnc2c(c1)C(=O)c1c-2n(CCCN2CCOCC2)c(=O)c2cc(Cl)ccc12,8.51% (active)
2,CN(C)C/C=C/C(=O)Nc1cc2c(Nc3ccc(F)c(Cl)c3)ncnc2cc1O[C@H]1CCOC1,-59.8% (active)
3,COc1ccc2c(CCCC(c3ccccc3)c3ccccc3)c3[n+](cc2c1OC)CCc1cc2c(cc1-3)OCO2,-33.9% (active)
4,c1ccc2c(c1)CCN(NCCN1CCCC1)C2,85.6%
5,CCC1(/C=N/NC(N)=S)NC(=O)NC1=O (stereo not given),101%
6,CCCc1cc2cc(-n3nc(C)c4c3CC(C)(C)CC4=O)cc(NC3CCC(O)CC3)c2c(=O)[nH]1 (stereo not given),11.3%
7,Cc1ccc(Nc2nccc(N(C)c3ccc4c(C)n(C)nc4c3)n2)cc1S(N)(=O)=O,3.7% (active)
8,NS(=O)(=O)c1ccc(CCN2C(=O)/C(=C\c3ccc(Cl)cc3)C=C2c2ccc3ccccc3c2)cc1,89.5%
9,CCc1nc2cc(/C=C/C(=O)NO)ccc2c(=O)n1CCc1ccc(OC)cc1,1.28% (active)
10,COc1cc2ncnc(Oc3cccc(NC(=O)Nc4cc(C(C)(C)C(F)(F)F)on4)c3)c2cc1OC,10.8%
11,CSc1nc2ncncc2[nH]1,84.8%
12,Cc1cc(Nc2nc(N[C@@H](C)c3ncc(F)cn3)ncc2Cl)n[nH]1,62.4%
13,COc1cc2c(cc1OCCCN1Cc3ccc(OCCCCC(=O)N4CCC(CCN5CCCC5)CC4)cc3C1)N=C(N)C21CCCC1,68.1%
14,COC(=O)[C@H](Cc1ccccc1)NC(=O)[C@@H](OC)[C@@H]1Cc2cc3cc(OC4CC(OC5CC(O)C(O)C(C)O5)C(O)C(C)O4)c(C)c(O)c3c(O)c2C(=O)[C@H]1OC1CC(OC2CC(OC3CC(C)(O)C(O)C(C)O3)C(O)C(C)O2)C(O)C(C)O1 (stereo not given in full),1.85% (active)
15,CC/C=C\C[C@H]1C/C=C2/C(=O)C=C[C@@H]2C/C=C\CCCC(=O)O1,-67.5% (active)
16,C=CCn1c(=O)c2cnc(Nc3ccc(N4CCN(C)CC4)cc3)nc2n1-c1cccc(C(C)(C)O)n1,2.48% (active)
17,N#Cc1c(NC(=O)c2cccs2)[n+]([O-])c2ccc(F)cc2[n+]1[O-],104%
18,CCOc1cc2ncc(C#N)c(Nc3ccc(OCc4ccccn4)c(Cl)c3)c2cc1NC(=O)/C=C/CN(C)C,-81.2% (active)
19,CCN(CC)CCN1C(=O)c2cccc3c(-c4ccc5c(c4)ncn5C4CCCCC4)ccc(c23)C1=O,-66.1% (active)
20,O=C(Cc1ccc(/C=C/C(=O)c2ncc[nH]2)cc1)Nc1ccc(S(F)(F)(F)(F)F)cc1,-73.6% (active)

row,Compound,growth
1,O=C(c1c(F)ccc(NS(=O)(=O)N2CC[C@@H](F)C2)c1F)c1c[nH]c2ncc(-c3cnc(C4CC4)nc3)cc12,30.8%
2,Cc1cn(-c2cc(NC(=O)c3ccc(C)c(Nc4nccc(-c5cnccn5)n4)c3)cc(C(F)(F)F)c2)cn1,42.6%
3,CC/C(=C(\c1ccc(OCCN2CCCCCCC2)cc1)c1ccc(OC(=O)C2CCCCC2)cc1)c1ccc(Cl)cc1,87.3%
4,Oc1ccc(/C=N/Nc2nnc(N/N=C/c3ccc(O)cc3O)c3ccccc23)c(O)c1,-44.1% (active)
5,Cc1cc(C(=O)Nc2cc(Oc3ccc4nc(NC(=O)C5CC5)cn4n3)ccc2C)n(C)n1,6.14% (active)
6,COc1cc2nccc(Oc3ccc(NC(=O)C4(C(=O)Nc5ccc(F)cc5)CC4)cc3)c2cc1OC,1.99% (active)
7,CCOc1ccc(N=C(C)Nc2ccc(OCC)cc2)cc1,104%
8,COc1ccc(F)c(F)c1C(=O)c1cnc(NC2CCN(S(C)(=O)=O)CC2)nc1N,4.77% (active)
9,CC[C@@H]1C(=O)N(C)c2cnc(Nc3ccc(C(=O)NC4CCC(N5CCN(CC6CC6)CC5)CC4)cc3OC)nc2N1C(C)C (stereo not given in full),-6.9% (active)
10,CN(N)c1nc2sc3c(c2c(=O)[nH]1)CCCC3,94.9%
11,Cc1cc2c(-c3nc4ccccn4c3NC3CCCCC3)c(O)c(O)cc2c(O)c1-c1c(C)cc2c(-c3nc4ccccn4c3NC3CCCCC3)c(O)c(O)cc2c1O,14.2%
12,CC(=Nc1ccccc1)C1=C(O)C(Cc2ccc(O)cc2)NC1=O (stereo not given),3.3% (active)
13,CCN1CCN(c2nc(C)cc(N(CCCNc3ccnc4cc(Cl)ccc34)Cc3ccc4c(c3)OCO4)n2)CC1,-9.36% (active)
14,N#Cc1c(NC(=O)c2ccco2)[n+]([O-])c2cc(F)c(F)cc2[n+]1[O-],101%
15,Cc1cc2c(-c3nc4ccccn4c3Nc3cccc4ccccc34)c(O)c(O)cc2c(O)c1-c1c(C)cc2c(-c3nc4ccccn4c3Nc3cccc4ccccc34)c(O)c(O)cc2c1O,-5.99% (active)
16,Nc1nc(N)c2cc(CNc3ccc(C(=O)NC(CC(=O)O)C(=O)O)cc3)ccc2n1 (stereo not given),22.4%
17,C#Cc1cccc(Nc2ncnc3cc(OC)c(OCCCCCCC(=O)NO)cc23)c1,-27.4% (active)
18,N#Cc1c(-c2ccc(C(F)(F)F)cc2)cc(NCC2CCS(=O)(=O)CC2)n2c1nc1ccccc12,74.9%
19,Cc1[nH]c(/C=C2\C(=O)Nc3ccc(F)cc32)c(C)c1C(=O)NC[C@H](O)CN1CCOCC1,10.7%
20,O=C1OCC2=C1C(c1cccc(F)c1)c1cc3c(cc1N2CCO)OCCO3 (stereo not given),11.2%
